# Measured values reported in the supplement of paper PMC8728848.
# Only a selection was taken, and the strongest signals are over-represented in it overall.
# Columns and labels:
# Experiment in all cases: glycan array binding signal (z-score within array); higher = stronger binding
# Settings in all cases: glycan notation: IUPAC condensed, linker removed
# GalNAc(a1-3)GalNAc = biological target: GalNAc(a1-3)GalNAc
# Method in brief: (§1)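 Glycan array data came from 3228 arrays in the Consortium for Functional Glycomics database, and only arrays with an available protein sequence were kept. Glycan names were put into IUPAC-condensed notation, and columns mapping to the same glycan were averaged. The binding signal is a within-array Z-score, averaged across arrays of one protein sequence run at different concentrations or buffers and across linkers. A negative Z-score can be read as non-binding.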
# [1] = biological target: GalNAc(b1-4)GlcNAc(b1-2)Man(a1-3)[GalNAc(b1-4)GlcNAc(b1-2)Man(a1-6)]Man(b1-4)GlcNAc(b1-4)GlcNAc
# Method in brief: as §1
# [2] = biological target: GalNAc(b1-4)GlcNAc(b1-3)GalNAc(b1-4)GlcNAc
# Method in brief: as §1
# Glc(a1-6)Glc(a1-6)Glc = biological target: Glc(a1-6)Glc(a1-6)Glc
# Method in brief: as §1
# GlcA(b1-3)Gal = biological target: GlcA(b1-3)Gal
# Method in brief: as §1
# [3] = biological target: GlcNAc(b1-2)Man(a1-3)[GlcNAc(b1-4)][GlcNAc(b1-2)Man(a1-6)]Man(b1-4)GlcNAc(b1-4)[Fuc(a1-6)]GlcNAc
# Method in brief: as §1
# [4] = biological target: GlcNAc(b1-3)Gal(b1-4)GlcNAc(b1-2)[GlcNAc(b1-3)Gal(b1-4)GlcNAc(b1-6)]Man(a1-6)[GlcNAc(b1-3)Gal(b1-4)GlcNAc(b1-2)Man(a1-3)]Man(b1-4)GlcNAc(b1-4)GlcNAc
# Method in brief: as §1
# [5] = biological target: GlcNAc(b1-3)Gal(b1-4)GlcNAc(b1-3)Gal(b1-4)GlcNAc(b1-2)Man(a1-3)[GlcNAc(b1-3)Gal(b1-4)GlcNAc(b1-3)Gal(b1-4)GlcNAc(b1-2)Man(a1-6)]Man(b1-4)GlcNAc(b1-4)[Fuc(a1-6)]GlcNAc
# Method in brief: as §1
# [6] = biological target: GlcNAc(b1-3)Gal(b1-4)GlcNAc(b1-3)Gal(b1-4)GlcNAc(b1-2)[GlcNAc(b1-3)Gal(b1-4)GlcNAc(b1-3)Gal(b1-4)GlcNAc(b1-6)]Man(a1-6)[GlcNAc(b1-3)Gal(b1-4)GlcNAc(b1-3)Gal(b1-4)GlcNAc(b1-2)Man(a1-3)]Man(b1-4)GlcNAc(b1-4)[Fuc(a1-6)]GlcNAc
# Method in brief: as §1
# [7] = biological target: GlcNAc(b1-3)Gal(b1-4)GlcNAc(b1-3)GalNAc
# Method in brief: as §1
# [8] = biological target: Kdn(a2-3)Gal(b1-4)[Fuc(a1-3)]GlcNAc
# Method in brief: as §1
# [9] = biological target: Man(a1-2)Man(a1-2)Man(a1-3)Man
# Method in brief: as §1
# [10] = biological target: Neu5Ac(a2-3)Gal(b1-3)GalNAc
# Method in brief: as §1
# [11] = biological target: Neu5Ac(a2-3)Gal(b1-3)GalNAc6S
# Method in brief: as §1
# [12] = biological target: Neu5Ac(a2-3)Gal(b1-3)GlcNAc(b1-6)GalNAc
# Method in brief: as §1
# [13] = biological target: Neu5Ac(a2-3)Gal(b1-3)[Fuc(a1-4)]GlcNAc(b1-3)Gal(b1-3)[Fuc(a1-4)]GlcNAc
# Method in brief: as §1
# [14] = biological target: Neu5Ac(a2-3)Gal(b1-3)[Neu5Ac(a2-6)]GlcNAc(b1-3)[Fuc(a1-3)[Gal(b1-4)]GlcNAc(b1-6)]Gal(b1-4)Glc
# Method in brief: as §1
# [15] = biological target: Neu5Ac(a2-3)Gal(b1-4)GlcNAc(b1-3)Gal(b1-4)GlcNAc(b1-3)[Neu5Ac(a2-3)Gal(b1-4)GlcNAc(b1-3)Gal(b1-4)GlcNAc(b1-6)]GalNAc
# Method in brief: as §1
# [16] = biological target: Neu5Ac(a2-3)Gal(b1-4)GlcNAc(b1-6)[Gal(b1-3)]GalNAc
# Method in brief: as §1
# [17] = biological target: Neu5Ac(a2-3)Gal(b1-4)[Fuc(a1-3)]GlcNAc(b1-3)Gal(b1-4)GlcNAc
# Method in brief: as §1
# [18] = biological target: Neu5Ac(a2-6)Gal(b1-4)GlcNAc(b1-2)Man(a1-3)[Neu5Ac(a2-6)Gal(b1-4)GlcNAc(b1-2)Man(a1-6)]Man(b1-4)GlcNAc(b1-4)[Fuc(a1-6)]GlcNAc
# Method in brief: as §1
# [19] = biological target: Neu5Ac(a2-6)Gal(b1-4)GlcNAc(b1-3)Gal(b1-4)GlcNAc(b1-3)Gal(b1-4)GlcNAc
# Method in brief: as §1
# [20] = biological target: Neu5Ac(a2-6)Gal(b1-4)GlcNAc(b1-3)Gal(b1-4)GlcNAc(b1-3)Gal(b1-4)GlcNAc(b1-2)Man(a1-3)[Neu5Ac(a2-6)Gal(b1-4)GlcNAc(b1-3)Gal(b1-4)GlcNAc(b1-3)Gal(b1-4)GlcNAc(b1-2)Man(a1-6)]GalNAc
# Method in brief: as §1
# [21] = biological target: Neu5Ac(a2-6)Gal(b1-4)GlcNAc(b1-3)GalNAc
# Method in brief: as §1
# [22] = biological target: Neu5Ac(a2-8)Neu5Ac(a2-3)[GalNAc(b1-4)]Gal(b1-4)Glc
# Method in brief: as §1
# [23] = biological target: Neu5Ac(a2-8)Neu5Ac(a2-8)Neu5Ac(a2-3)Gal(b1-4)Glc
# Method in brief: as §1
# [24] = biological target: Neu5Ac(a2-8)Neu5Gc(a2-3)Gal(b1-4)GlcNAc
# Method in brief: as §1
# [25] = biological target: Neu5Gc(a2-3)Gal(b1-3)[Fuc(a1-4)]GlcNAc
# Method in brief: as §1
binder,measurement,setting,value
PX14343F-bfa-562-20-562 (Bacteroides fragilis) (protein) CDDFLDSFPQDTVTNENFWKSKEDADKVLVDIYASLLPKDAIFFDEAMSDNAYLVWDWWGGAQQVANGSYTTSGEIPTNRWNGSYEVIRKCWFLLEGIEKIEDISEQDKNKIIGETYFMLAYNYYVLTSYFGDVPLVTKTLAIPESKQLVRTPKAEVVDYAINKLKEAAVMLEGLSQEKGRVTADACRFLIARMYLYNGDYSNVLETVKLLEGKYQLYREGDTPYEDLFSGVAENSCEVILSVVCDKRVGEIYTSHGGNGIMLLKGITGEDPYRGVTPSGSLVDAYPMADGRLIHEAGSSYDPKKPYEGRDPRFYQSIVYPTGQIKYLDVETGTVKERLYDPEDPTTVPEHQYNYSQPSATGYMWNKYIDYSVYAMNSVWDCTNDIIVFRYADVLLMKAEALLQTKGESAKEEVCNLIDQLRDRCSCGRVHRENYNSKDELMELLKNERRIELANEGLRYMDLIRWKDAEKNTIVTGVGLTGQMYGAYMRKDGVGKDDKTVDVDNTPRRYIETRYFNASKGYLFPIPQKERDLNPNLTQNPNW,glycan array binding signal (z-score),GalNAc(a1-3)GalNAc,0.306
same,glycan array binding signal (z-score),[1],2.1
same,glycan array binding signal (z-score),[2],0.152
same,glycan array binding signal (z-score),Glc(a1-6)Glc(a1-6)Glc,-0.43
same,glycan array binding signal (z-score),GlcA(b1-3)Gal,-0.822
same,glycan array binding signal (z-score),[3],-0.489
same,glycan array binding signal (z-score),[4],1.87
same,glycan array binding signal (z-score),[5],1.72
same,glycan array binding signal (z-score),[6],0.546
same,glycan array binding signal (z-score),[7],0.486
same,glycan array binding signal (z-score),[8],-0.468
same,glycan array binding signal (z-score),[9],-0.59
same,glycan array binding signal (z-score),[10],-0.546
same,glycan array binding signal (z-score),[11],-0.506
same,glycan array binding signal (z-score),[12],1.15
same,glycan array binding signal (z-score),[13],-0.121
same,glycan array binding signal (z-score),[14],-0.957
same,glycan array binding signal (z-score),[15],1.61
same,glycan array binding signal (z-score),[16],-0.723
same,glycan array binding signal (z-score),[17],0.262
same,glycan array binding signal (z-score),[18],1.09
same,glycan array binding signal (z-score),[19],-0.047
same,glycan array binding signal (z-score),[20],2.16
same,glycan array binding signal (z-score),[21],-0.734
same,glycan array binding signal (z-score),[22],1.74
same,glycan array binding signal (z-score),[23],0.121
same,glycan array binding signal (z-score),[24],19.1
same,glycan array binding signal (z-score),[25],-0.055
